Laboratory results as given in PubChem BioAssay.
The source made the active and inactive calls. Unless noted, how the calls were made is not given here.

Legend:
[1] = anti-His antibody binders, primary screen, artefact control for SMM control protein annotation, biochemical, small-molecule microarray, 635 nm fluorescence (AID 1128); details: anti-His Alexa647 antibody binding, higher = more signal;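 further: score merges feature fluorescence with signal-to-noise for each printed compound spot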
[2] = tested on: Human papillomavirus type 1a E7 protein (residues 1-88); experiment: HPV1a E7 small-molecule binders, primary screen, biochemical, small-molecule microarray, residues 1-88, 635 nm (AID 1129); details: small-molecule microarray binding, fluorescence 635 nm; higher = more signal
[3] = biological target: Focal adhesion kinase 1 (Homo sapiens) (UniProt Q05397); experiment: small-molecule microarray binders of FAK, primary screen, biochemical, 635/667 nm fluorescence, BSA, DTT (AID 1130); details: PTK2 binding, 635 nm fluorescence, higher = more signal;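 further: composite of spot emission at 667 nm and signal to noise over triplicate slides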
Sequence of Focal adhesion kinase 1 (Homo sapiens) (Q05397 whole entry, looked up): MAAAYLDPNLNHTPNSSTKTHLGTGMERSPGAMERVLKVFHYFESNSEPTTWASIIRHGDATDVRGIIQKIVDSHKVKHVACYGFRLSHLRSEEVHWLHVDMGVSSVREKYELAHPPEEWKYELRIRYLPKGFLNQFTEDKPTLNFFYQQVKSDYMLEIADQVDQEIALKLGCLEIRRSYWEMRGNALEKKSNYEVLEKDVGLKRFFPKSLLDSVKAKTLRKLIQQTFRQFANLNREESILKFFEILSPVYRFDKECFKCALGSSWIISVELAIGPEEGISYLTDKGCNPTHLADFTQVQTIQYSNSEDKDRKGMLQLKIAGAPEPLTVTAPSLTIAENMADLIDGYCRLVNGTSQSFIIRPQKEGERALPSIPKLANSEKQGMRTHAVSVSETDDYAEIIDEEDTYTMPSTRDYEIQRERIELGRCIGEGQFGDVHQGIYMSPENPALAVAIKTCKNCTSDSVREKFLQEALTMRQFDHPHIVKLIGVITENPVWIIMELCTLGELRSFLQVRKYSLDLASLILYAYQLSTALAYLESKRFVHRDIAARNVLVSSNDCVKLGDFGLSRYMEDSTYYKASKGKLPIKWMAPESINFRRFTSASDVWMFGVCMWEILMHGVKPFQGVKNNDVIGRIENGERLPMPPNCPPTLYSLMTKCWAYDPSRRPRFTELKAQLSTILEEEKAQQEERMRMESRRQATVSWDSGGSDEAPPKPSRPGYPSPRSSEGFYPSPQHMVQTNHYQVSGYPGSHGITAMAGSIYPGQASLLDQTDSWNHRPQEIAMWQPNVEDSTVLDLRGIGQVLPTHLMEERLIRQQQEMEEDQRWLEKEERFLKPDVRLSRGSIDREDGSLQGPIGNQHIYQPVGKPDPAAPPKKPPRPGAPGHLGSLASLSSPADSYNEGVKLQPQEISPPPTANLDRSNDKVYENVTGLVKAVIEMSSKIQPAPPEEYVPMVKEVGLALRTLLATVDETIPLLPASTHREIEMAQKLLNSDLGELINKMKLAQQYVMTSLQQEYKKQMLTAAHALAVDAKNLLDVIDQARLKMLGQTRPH

[4] = tested on: Fibrinogen (Alexa647-labelled); experiment: fibrinogen binders on compound microarrays, profiling panel, artefact control for SMM control-protein annotation, biochemical, small-molecule microarray, 635/667 nm fluorescence (AID 1131); details: fibrinogen-A647 binding fluorescence, higher = more signal;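 further: z-score merges 667 nm fluorescence with per-spot signal-to-noise over triplicate slides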
[5] = biological target: Follistatin (Homo sapiens) (UniProt P19883); experiment: follistatin binders on small-molecule microarrays, primary screen, biochemical, small-molecule microarray, 635/667 nm fluorescence (AID 1132); details: FST binding, 635 nm fluorescence, higher = more signal
Sequence of Follistatin (Homo sapiens) (P19883 whole entry, looked up): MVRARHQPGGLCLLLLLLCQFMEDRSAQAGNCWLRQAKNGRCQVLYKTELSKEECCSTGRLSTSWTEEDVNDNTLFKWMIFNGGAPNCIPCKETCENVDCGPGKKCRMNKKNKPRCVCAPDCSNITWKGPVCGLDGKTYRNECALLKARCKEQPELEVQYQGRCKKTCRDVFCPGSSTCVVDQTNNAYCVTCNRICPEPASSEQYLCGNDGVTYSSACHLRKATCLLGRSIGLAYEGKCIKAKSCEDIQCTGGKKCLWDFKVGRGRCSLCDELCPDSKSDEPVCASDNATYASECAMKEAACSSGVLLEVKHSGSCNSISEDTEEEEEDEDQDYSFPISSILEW

[6] = biological target: Fibroblast growth factor 2 (Homo sapiens) (UniProt P09038); experiment: FGF2 binders on small-molecule microarrays, primary screen, biochemical, small-molecule microarray, 635/667 nm fluorescence (AID 1133); details: small-molecule microarray binding, FGF2, fluorescence 635/667; higher = more signal
Sequence of Fibroblast growth factor 2 (Homo sapiens) (P09038 whole entry, looked up): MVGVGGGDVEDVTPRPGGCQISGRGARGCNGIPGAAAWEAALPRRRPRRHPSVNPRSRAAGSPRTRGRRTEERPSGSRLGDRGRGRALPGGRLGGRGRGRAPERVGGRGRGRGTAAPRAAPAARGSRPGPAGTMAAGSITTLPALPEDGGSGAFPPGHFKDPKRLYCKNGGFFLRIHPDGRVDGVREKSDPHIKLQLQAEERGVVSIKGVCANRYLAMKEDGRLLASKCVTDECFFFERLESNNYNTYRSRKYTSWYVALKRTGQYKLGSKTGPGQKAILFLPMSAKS

[7] = mitochondrial membrane potential change in A549 cells, profiling panel, cell-based, JC-1 fluorescence, basal, 24 h, 100 nL (AID 1138); details: higher = more signal;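 further: A549 lung adenocarcinoma cells under basal conditions with no added stimulus; test concentration not given here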
Lefty1 = Lefty1 binders on small-molecule microarrays, primary screen, biochemical, small-molecule microarray, 635/667 nm fluorescence (AID 1139); details: small-molecule microarray binding, fluorescence 635/667; higher = more signal
[8] = tested on: wheat germ agglutinin (Triticum aestivum), Alexa647-labelled; experiment: wheat germ agglutinin binders on compound microarrays, profiling panel, artefact control for SMM control-protein annotation, biochemical, small-molecule microarray, 635/667 nm fluorescence (AID 1140); details: WGA-A647 binding, 635 nm fluorescence, higher = more signal;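 further: score merges 667 nm feature emission with signal to noise over triplicate slides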
[9] = biological target: Luciferin 4-monooxygenase (Photinus pyralis) (UniProt P08659); experiment: firefly luciferase enzyme inhibitors, primary screen, biochemical, luminescence, purified enzyme, 2006 set (AID 1141); details: SteadyGlo luminescence, 30 min, higher = more signal, called active from +8 up or from −8 down;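 further: cell-free assay with purified firefly luciferase at 100 ng per well in PBS; test concentration not given here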
Sequence of Luciferin 4-monooxygenase (Photinus pyralis) (P08659 whole entry, looked up): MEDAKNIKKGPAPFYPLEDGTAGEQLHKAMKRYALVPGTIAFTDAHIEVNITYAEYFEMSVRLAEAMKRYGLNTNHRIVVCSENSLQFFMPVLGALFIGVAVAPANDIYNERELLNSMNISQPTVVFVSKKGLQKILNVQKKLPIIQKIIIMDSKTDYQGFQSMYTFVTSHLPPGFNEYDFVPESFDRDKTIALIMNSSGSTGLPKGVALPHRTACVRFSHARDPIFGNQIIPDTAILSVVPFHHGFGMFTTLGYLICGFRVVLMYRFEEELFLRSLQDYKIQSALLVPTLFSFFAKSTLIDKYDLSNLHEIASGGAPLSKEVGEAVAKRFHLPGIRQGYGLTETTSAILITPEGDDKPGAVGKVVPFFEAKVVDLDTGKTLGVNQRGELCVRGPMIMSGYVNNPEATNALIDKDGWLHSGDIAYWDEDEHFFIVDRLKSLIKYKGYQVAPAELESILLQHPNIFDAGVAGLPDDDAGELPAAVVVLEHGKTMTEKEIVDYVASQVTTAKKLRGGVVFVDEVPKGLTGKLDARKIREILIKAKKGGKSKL

[10] = tested on: Wnt5a (protein binding on small-molecule microarray); experiment: Wnt5a binders on small-molecule microarray, primary screen, biophysical, 635/667 nm fluorescence (AID 1142); details: 635 nm fluorescence, higher = more signal;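 further: fluorescence read at 667 nm with signal to noise per printed feature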
[11] = cell viability in Huh7 cells, primary screen, cytotoxicity control for HCV replication inhibitor project, CellTiter-Glo luminescence, basal, 48 h (AID 1143); details: Huh7 HCV replicon, higher = more signal, called active from +8 up or from −8 down;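 further: Huh7 hepatoma cells carrying a hepatitis C replication reporter with no stimulus; test concentration not given here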
[12] = P. aeruginosa biofilm formation inhibitors, primary screen, PAO1 strain, BacTiter-Glo luminescence, LB-PBS (AID 1144); details: 12 h, higher = more signal
[13] = CREB reporter modulators without forskolin, primary screen, cell-based, PC12, CRE-LacZ reporter, unstimulated (AID 1145); details: no forskolin, luminescence, 4.5 h, higher = more signal, called active from +8 up or from −8 down
[14] = CREB reporter modulators under forskolin, primary screen, cell-based, PC12, CRE-LacZ reporter, forskolin-stimulated (AID 1146); details: luminescence, 4.5 h, higher = more signal, called active from +8 up or from −8 down;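 further: PC12 cells with 6xCRE LacZ reporter stimulated by forskolin 10 µM; beta-galactosidase reporter signal reflecting CREB driven transcription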
[15] = biological target: Streptavidin (Streptomyces avidinii) (UniProt P22629); experiment: streptavidin binders on small-molecule microarray, primary screen, artefact control for SMM compound annotation, biophysical, 635/667 nm fluorescence (AID 1147); details: streptavidin binding, higher = more signal;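 further: signal reflects streptavidin binding to arrayed compounds as a control protein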
Sequence of Streptavidin (Streptomyces avidinii) (P22629 whole entry, looked up): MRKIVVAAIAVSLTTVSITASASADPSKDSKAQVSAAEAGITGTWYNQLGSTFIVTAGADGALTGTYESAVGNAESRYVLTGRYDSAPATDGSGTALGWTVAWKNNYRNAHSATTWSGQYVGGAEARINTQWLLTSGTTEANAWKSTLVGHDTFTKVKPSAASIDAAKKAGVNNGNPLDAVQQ

[16] = small-molecule binders of probe aInhba, primary screen, biochemical, small-molecule microarray, 635/667 nm fluorescence (AID 1148); details: higher = more signal;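 further: score merges 667nm spot fluorescence with signal-to-noise for antibody binding to printed compounds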
Torsin-1A (Homo sapiens) [17] = biological target: Torsin-1A (Homo sapiens) (UniProt O14656); experiment: torsin A binders from cell lysate, primary screen, small-molecule microarray, wild-type, 635/667 nm (AID 1149); details: COS7 hTOR1A-WT lysate, 635 nm fluorescence, higher = more signal
Sequence of Torsin-1A (Homo sapiens) (O14656 whole entry, looked up): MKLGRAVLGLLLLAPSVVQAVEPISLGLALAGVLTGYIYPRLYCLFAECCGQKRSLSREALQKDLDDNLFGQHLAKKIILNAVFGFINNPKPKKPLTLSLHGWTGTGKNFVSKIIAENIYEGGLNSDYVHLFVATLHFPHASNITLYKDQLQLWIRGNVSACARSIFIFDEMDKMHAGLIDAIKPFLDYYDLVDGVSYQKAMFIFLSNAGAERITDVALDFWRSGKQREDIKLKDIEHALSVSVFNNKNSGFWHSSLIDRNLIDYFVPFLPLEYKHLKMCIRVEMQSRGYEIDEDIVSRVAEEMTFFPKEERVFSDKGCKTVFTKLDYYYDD

Torsin-1A (Homo sapiens) [18] = biological target: Torsin-1A (Homo sapiens) (UniProt O14656); experiment: small-molecule binders of mutant TOR1A in lysate, primary screen, cell lysate, small-molecule microarray, COS7 lysate, 635/667 nm fluorescence (AID 1150); details: COS7 hTOR1A mutant lysate, 635 nm fluorescence, higher = more signal;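 further: score pools 667 nm emission and signal to noise measuring lysate protein binding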
[19] = tested on: Sonic hedgehog protein (Shh); experiment: small-molecule binders of Shh protein, primary screen, biochemical, small-molecule microarray, 635/667 nm fluorescence (AID 1151); details: small-molecule microarray binding, 635 nm fluorescence; higher = more signal;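 further: Shh protein binding to compounds spotted on small-molecule microarray slides; score combines spot fluorescence intensity with signal-to-noise across triplicate slides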

SMILES	composite z-score [1]	composite z-score [2]	composite z-score [3]	composite z-score [4]	composite z-score [5]	composite z-score [6]	z-score [7]	composite z-score (Lefty1)	composite z-score [8]	z-score [9]	composite z-score [10]	z-score [11]	z-score [12]	z-score [13]	z-score [14]	composite z-score [15]	composite z-score [16]	composite z-score (Torsin-1A (Homo sapiens) [17])	composite z-score (Torsin-1A (Homo sapiens) [18])	composite z-score [19]
C=CCNC(=O)[C@H]1[C@@H]2C(=O)O[C@@H](c3ccccc3)[C@@H](c3ccccc3)N2[C@@H](c2ccc(O)cc2)[C@]12C(=O)Nc1ccccc12	0.809	0.642	-0.176	0.13	0.719	0.757	0.914	-0.319	-0.496	-1.57 (inactive)	-0.124	-0.792 (inactive)	-0.683 (inactive)	-0.195 (inactive)	-0.0955 (inactive)	-0.642	-0.128	0.64	0.778	0.279
O=C(c1ccccc1)N1Cc2ccccc2C[C@@]2(N=C(c3ccc(OCCCO)cc3)O[C@H]2c2ccccc2)C1=O	1.89	1.21	1.18	0.826	1.44	1.44	-1.85	0.984	-0.17	-1.29 (inactive)	1.27	-4.73 (inactive)	-0.191 (inactive)	0.904 (inactive)	-1.12 (inactive)	0.491	0.0658	0.881	1.06	2.19
COC(=O)[C@@]1(Cc2ccc(F)cc2)[C@H]2c3cc(C(=O)N4CCCC4)n(CCSCCO)c3C[C@H]2CN1C(=O)c1ccccc1	0.163	0.767	1.11	0.982	-0.16	-0.79	0.281	-0.973	0.679	0.5 (inactive)	0.0841	-1.11 (inactive)	-0.375 (inactive)	0.397 (inactive)	1.13 (inactive)	-0.383	-0.0477	-0.319	0.301	-0.697
COc1ccc(C(O)C2C=CC3C(=O)N(c4ccccc4)C(=O)C3N2Nc2ccccc2F)c2ccccc12 (stereo not given)	1.95	1.23	1.03	0.995	1.33	0.716	-0.646	-0.111	1.29	-1.77 (inactive)	0.936	-0.225 (inactive)	-1.21 (inactive)	0.629 (inactive)	-0.813 (inactive)	2.38	1.11	0.163	0.273	0.824
C[N+](C)(C)CCCC[C@@H]1NC(=O)[C@H]2C[C@@H](C(=O)O)[C@@H](c3ccc(O)cc3)N2C1=O	1.04	0.123	-0.216	-0.223	0.864	0.948	1.49	0.155	-0.185	-1.93 (inactive)	0.0425	-0.497 (inactive)	-1.19 (inactive)	0.285 (inactive)	-0.744 (inactive)	-0.206	0.0051	0.049	0.38	1.22
CC(C)C[C@@H]1NC(=O)[C@@H]2C[C@H](C(=O)NCCCCCCNC(=O)CS)[C@H](c3ccc(O)cc3)N2C1=O	2.1	1.28	0.116	0.913	1.46	1.62	-1.16	1.41	0.907	-0.677 (inactive)	0.841	-1.88 (inactive)	-0.00979 (inactive)	-0.268 (inactive)	-0.439 (inactive)	0.813	-0.0933	0.887	1.21	2.21
COC(=O)[C@]1(Cc2ccccc2CN=[N+]=[N-])N=C(c2ccc(OCCCO)cc2)O[C@@H]1c1ccccc1N=[N+]=[N-]	1.29	0.833	0.499	-0.0222	1.15	0.802	-0.453	-0.251	0.425	-3.31 (inactive)	0.786	-5.02 (inactive)	-0.332 (inactive)	3.72 (inactive)	0.335 (inactive)	-0.174	0.0082	-0.0005	-0.147	0.336
